Compounds with a hit are over-represented: about 19% of the library has one in this group of screens.
IL-1B inflam inh: inflammasome signaling inhibition, IL-1 beta readout. THP-1 LPS/ATP IL-1B secretion, AlphaLISA, 16 h; stronger effect = lower value. activity change, % at 57.5 µM. 360,000 tested, 4.7% active; in the data active means activity change below about -50%; inconclusive means mostly about -30% to -49%
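Secreted IL-1B measured by AlphaLISA bead assay after 16 h compound exposure of THP-1 cells; compounds (final up to 57.5 uM) added 1 h before LPS (250 ng/mL) and ATP (1.25 mM) stimulation; lower signal means less secretion.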
DT40 TDP1 CPT: DT40-hTDP1 cell growth loss with CPT; 420,000 tested, 12% active; chicken DT40 Tdp1-/-;hTDP1 cells + 20 nM CPT, ATP luminescence, 48 h; Potency, µM (top dose mostly 46.2 µM), usual class: inhibitors; further: nearly all actives have a fitted effect of over 55% in size
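Chicken DT40 Tdp1-/- cells stably complemented with human TDP1 were seeded at 400 cells/well in medium containing 20 nM camptothecin, exposed to pin-transferred compounds, and grown at 37 °C for at least 48 hr. Viability was read as ATP luminescence.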
HT1080-NT tox: kills 2HG-producing HT-1080-NT fibrosarcoma cells | HT-1080-NT fibrosarcoma viability, CellTiter-Glo ATP luminescence, 48 h | Potency, µM (highest dose often 46.1 µM), hits mostly cytotoxic | 360,000 tested, 1.6% active;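 further: NT is the 2HG producing partner of a matched IDH1 knockdown line; nearly all actives have a fitted effect of over 55% in size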
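Viability by CellTiter-Glo luminescence after 48 h compound exposure at 37C of HT-1080-NT cells (750/well, RPMI, 5% FBS). % activity scaled between DMSO wells and medium-only wells, then curve-fitted and categorized by curve class.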
HT1080 IDH1KD tx: toxicity to HT-1080 IDH1 knockdown cells (counter line); HT-1080 IDH1 knockdown viability, ATP luminescence, 48 h; Potency, µM (series often up to 46.1 µM), actives largely listed as cytotoxic; 360,000 tested, 2% active; AID 686971
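CellTiter-Glo luminescence after 48 h compound exposure at 37 degrees C of IDH1-knockdown HT-1080 cells in 5% FBS RPMI. %Activity scaled between DMSO wells and cell-free media wells, with curves fitted and assigned curve classes.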
TDP1 cell noCPT: qHTS for Inhibitors of human tyrosyl-DNA phosphodiesterase 1 (TDP1): qHTS in cells in absence of CPT | DT40 Tdp1-/- hTDP1 cells, no CPT, ATP luminescence, 48 h | 420,000 tested, 15% active | Potency, µM (doses to about 46.2 µM), most hits filed as inhibitors | AID 686978, 2013; further: nearly all actives have a fitted effect of over 55% in size
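Stably hTDP1-transfected Tdp1-null chicken DT40 cells were treated with library compounds minus camptothecin and grown for at least 48 hr at 37 °C, after which cellular ATP was quantified by luminescence.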
A number is an active result; ! = not confirmed by another sample; [ ] = another dose, or the depositor's remark. Unless noted, the call rests on the fitted dose curve; in most records, active means well fitted curve in the direction sought with a large enough effect; inconclusive means small, poorly fitted or top-dose-only effect, or another doubt; inactive means no such curve, though single readings can be large; an effect the other way counts as inactive or inconclusive.

For Cc1cc(NC(=O)CSc2nc3c(C)ccc(C)c3cc2C#N)no1 the results were IL-1B inflam inh inactive, DT40 TDP1 CPT inconclusive, HT1080-NT tox inactive, HT1080 IDH1KD tx inactive and TDP1 cell noCPT inactive.
COc1ccc(NC(=O)c2oc3ccc(S(=O)(=O)N(C)C4CCCCC4)cc3c2C)cc1Cl was read as DT40 TDP1 CPT 9.2µM and TDP1 cell noCPT 5.8µM.
`Cc1c(Nc2ncccc2C(=O)O)cccc1C(F)(F)F` gave IL-1B inflam inh inactive, DT40 TDP1 CPT inconclusive, HT1080-NT tox inactive, HT1080 IDH1KD tx inactive and TDP1 cell noCPT 4.04µM!.
COc1ccc2[nH]c(S(=O)Cc3ncc(C)c(OC)c3C)nc2n1 (stereo unspecified) was read as DT40 TDP1 CPT inconclusive and TDP1 cell noCPT 26.6µM.
CC1CC(C)CN(C(=O)C2CCC(CNS(=O)(=O)c3ccccc3)CC2)C1 (stereo unspecified) was read as IL-1B inflam inh inactive, DT40 TDP1 CPT inconclusive, HT1080-NT tox inactive, HT1080 IDH1KD tx inactive and TDP1 cell noCPT 29µM.
`CC[n+]1c(/C=C/c2ccc(N(C)C)cc2)ccc2ccccc21` gave IL-1B inflam inh -98.9, DT40 TDP1 CPT 0.164µM, HT1080-NT tox 10.3µM, HT1080 IDH1KD tx 10.3µM and TDP1 cell noCPT 0.146µM.
For CCO[C@@H]1OC(C(=O)N2CCN(C)CC2)=C[C@H](c2ccc(C(F)(F)F)cc2)[C@H]1CCCO the results were IL-1B inflam inh inactive, DT40 TDP1 CPT inactive, HT1080-NT tox inactive, HT1080 IDH1KD tx inactive and TDP1 cell noCPT inactive.
Screening CN(C(=O)c1ccc(S(=O)(=O)c2cccc(Cl)c2)c([N+](=O)[O-])c1)C1CCCCC1 returned IL-1B inflam inh -106, DT40 TDP1 CPT 3.7µM, HT1080-NT tox inconclusive, HT1080 IDH1KD tx inconclusive and TDP1 cell noCPT 5.2µM.
`COc1ccc(N2CCN(c3oc(Cc4ccccc4)nc3C#N)CC2)cc1` gave IL-1B inflam inh inactive, DT40 TDP1 CPT inconclusive, HT1080-NT tox inactive, HT1080 IDH1KD tx inconclusive and TDP1 cell noCPT 13µM.
`Cc1ccc(Cc2c(-c3cccc(Br)c3)nc3ccc(Br)cn23)cc1` gave IL-1B inflam inh inactive, DT40 TDP1 CPT inactive, HT1080-NT tox inactive, HT1080 IDH1KD tx inactive and TDP1 cell noCPT inactive.
Screening Cc1cccc(Nc2nnc(SCC(=O)Nc3ccccc3[N+](=O)[O-])s2)c1 returned IL-1B inflam inh inactive, DT40 TDP1 CPT inconclusive, HT1080-NT tox inactive, HT1080 IDH1KD tx inactive and TDP1 cell noCPT 16µM.
`CC1(C)CC(=O)C2=C(C1)N1C(=C(C#N)C2c2ccccc2Cl)N=C(N)c2ccccc21` (stereo unspecified) gave IL-1B inflam inh inactive, DT40 TDP1 CPT inconclusive, HT1080-NT tox inactive, HT1080 IDH1KD tx inactive and TDP1 cell noCPT inconclusive.
`COc1cc(=O)n2c(c1C(=O)NCc1ccco1)CCN(Cc1ccc(F)cc1Cl)CC2` gave DT40 TDP1 CPT 0.21µM and TDP1 cell noCPT 2.9µM.
For COC(=O)C1=C(C(=O)OC)SC2(S1)C(C(=O)OC)=C(C(=O)OC)SC1=C2c2cccc(C)c2NC1(C)C the results were IL-1B inflam inh inactive, DT40 TDP1 CPT 9.2µM, HT1080-NT tox 4µM, HT1080 IDH1KD tx 7.1µM and TDP1 cell noCPT 23µM.
Screening CN(C)CC(=O)c1c(N)n(Cc2ccccc2)c(=O)n(C)c1=O returned IL-1B inflam inh inactive, DT40 TDP1 CPT inactive, HT1080-NT tox inactive, HT1080 IDH1KD tx inactive and TDP1 cell noCPT inactive.
Screening CCn1cc(C(=O)N2CCc3ccccc32)c(=O)c2cc(S(=O)(=O)N3CC(C)CC(C)C3)ccc21 (stereo unspecified) returned IL-1B inflam inh inactive, DT40 TDP1 CPT 14.6µM, HT1080-NT tox inactive, HT1080 IDH1KD tx inactive and TDP1 cell noCPT inconclusive.
`Nc1ncn([C@H]2C[C@H](O)[C@@H](CO)O2)c(=O)n1` gave IL-1B inflam inh inactive, DT40 TDP1 CPT 0.041µM, HT1080-NT tox inactive, HT1080 IDH1KD tx inactive and TDP1 cell noCPT 0.1µM.
CCN1C(=S)N[C@@H](c2cccs2)C(C(=O)OC)=C1C was read as IL-1B inflam inh inactive, DT40 TDP1 CPT inconclusive, HT1080-NT tox inactive, HT1080 IDH1KD tx inactive and TDP1 cell noCPT inactive.
`COc1ccccc1C(=O)NCC(c1cccnc1)N1CCc2ccccc2C1` (stereo unspecified) gave DT40 TDP1 CPT 23µM and TDP1 cell noCPT 21µM.
CC(=O)Nc1cnc(-c2cccc(C(=O)N(C)C)c2)cn1 was read as IL-1B inflam inh inactive, DT40 TDP1 CPT inactive, HT1080-NT tox inactive, HT1080 IDH1KD tx inactive and TDP1 cell noCPT inactive.
`O=C(O)C1(Nc2ccccc2Cl)CCCC1` gave IL-1B inflam inh inactive, DT40 TDP1 CPT inactive, HT1080-NT tox inactive, HT1080 IDH1KD tx inactive and TDP1 cell noCPT inactive.
COc1ccc(-c2noc(N3CCC(C(=O)N(C)c4ccccc4)CC3)n2)cc1 was read as IL-1B inflam inh inactive, DT40 TDP1 CPT inconclusive, HT1080-NT tox inactive, HT1080 IDH1KD tx inactive and TDP1 cell noCPT 29µM.
`O=C(NC(c1ccc(-c2ccccc2)cc1)c1cnccn1)C1CCN(Cc2ccc(Oc3ccccc3)cc2)CC1` (stereo unspecified) gave IL-1B inflam inh -52.2, DT40 TDP1 CPT inconclusive, HT1080-NT tox 13µM, HT1080 IDH1KD tx inconclusive and TDP1 cell noCPT inconclusive.
For COc1cccc(NS(=O)(=O)c2ccc3[nH]cc(C(=O)NCCC(C)C)c(=O)c3c2)c1 the results were IL-1B inflam inh inactive, DT40 TDP1 CPT 10.3µM, HT1080-NT tox 11.6µM, HT1080 IDH1KD tx inconclusive and TDP1 cell noCPT 14.6µM.
For COc1cc(/C=C/C(=O)O)cc(Br)c1O the results were IL-1B inflam inh inactive, DT40 TDP1 CPT inactive, HT1080-NT tox inactive, HT1080 IDH1KD tx inactive and TDP1 cell noCPT inactive.
Screening CCOC(=O)N1CCC(N2Cc3cccc(C(=O)N4CCN(C5CCCCC5)CC4)c3C2=O)CC1 returned IL-1B inflam inh inactive, DT40 TDP1 CPT inactive, HT1080-NT tox inactive, HT1080 IDH1KD tx inactive and TDP1 cell noCPT inactive.
`c1ccc(COc2cccc(-c3cc4nc(NCc5ccc6c(c5)OCO6)ccn4n3)c2)cc1` gave IL-1B inflam inh inactive, DT40 TDP1 CPT inconclusive, HT1080-NT tox inactive, HT1080 IDH1KD tx inactive and TDP1 cell noCPT inconclusive.
For COc1ccc(Nc2nc(-c3cccc([N+](=O)[O-])c3)nc3ccccc23)cc1 the results were IL-1B inflam inh inactive, DT40 TDP1 CPT inconclusive, HT1080-NT tox inconclusive, HT1080 IDH1KD tx inconclusive and TDP1 cell noCPT 14.6µM.
`Cc1oc2cc(O)ccc2c(=O)c1Oc1ccccc1` gave IL-1B inflam inh inactive, DT40 TDP1 CPT 6.5µM, HT1080-NT tox inactive, HT1080 IDH1KD tx inactive and TDP1 cell noCPT 5.8µM.
`CCCOc1cccc(-c2cc(C(=O)N/N=C/c3cccnc3)c3ccccc3n2)c1` gave IL-1B inflam inh inactive, DT40 TDP1 CPT 9.2µM, HT1080-NT tox inactive, HT1080 IDH1KD tx inconclusive and TDP1 cell noCPT 8.2µM.

Assay outcomes: PubChem BioAssay, National Center for Advancing Translational Sciences (NCATS)
